Measured values as given in ChEMBL document CHEMBL4513216, “Probing the Open Global Health Chemical Diversity Library for Multistage-Active Starting Points for Next-Generation Antimalarials” (ACS Infect Dis, 2020).
Screen size: about 65,000 compounds; about 2,100 (3.2%) showed an effect of 50% or more. The median lay at about -52%. This is one part of a sample in which strong results are shown more often than they occur.

These compounds were tested on Plasmodium falciparum (assay: Screen against P. falciparum Asexual Blood Stage (ABS), at 5uM). Settings: tested at 5 uM.
Type: functional, Dd2

SMILES | INHIBITION
O=C(N[C@@H]1CNCCC[C@H]1O)c1ccc(OCc2ccccc2)cc1 | 63.2%
O=C(NCCn1ccnc1)N1CCCC1c1ccsc1 (stereo unspecified) | -159%
CCCN1CCC(c2nc3ccc(NCc4ccccc4)cn3n2)CC1 | -1.75%
Cn1cc(N2CC3(CCN(C(=O)c4cccn4C)CC3)OCC2=O)cn1 | -94.7%
CCc1nnc(Nc2cccc(C3CCN(CC4CC4)CC3)n2)s1 | 3.36%
c1nc(NCc2cc3n(n2)CCN(C2CCCCC2)C3)c2nc[nH]c2n1 | -10.3%
O=C(NCc1cc(=O)n2c(n1)CN(CC1CC1)CCC2)c1ccsc1 | -69.7%
CC(C)(C)c1cc(CN2C[C@H]3CC[C@@H](C2)N(Cc2ccccn2)C3)n[nH]1 | 47.7%
COc1ccc(C2CCCN2C(=O)NCCCn2cccn2)cc1 (stereo unspecified) | -90.4%
COc1cc(CN2CCCC2)ccc1Oc1ccc2c(c1)CC(CN)O2 (stereo unspecified) | 59.8%
Cc1noc(C(C)C)c1C(=O)NCCCN1CCCCCC1=O | -62.4%
C/N=C1/c2cc3cc(OC)ccc3n2CCN1Cc1ccccc1 | 25.3%
Cn1cc(CNCC(c2ccc(Cl)cc2)n2cccn2)cn1 (stereo unspecified) | 18.1%
Cc1ccc(C2(O)CCN(C(=O)CCn3ccc(=O)[nH]c3=O)CC2)nc1 | -56.8%
CCOc1ccnc(N2CCCN(c3nc(C4CC4)ns3)CC2)n1 | 52.1%
COc1ccc(-c2noc(CN3CCc4cncnc4C3)n2)cc1 | 6.71%
CCC[C@H]1CN(S(=O)(=O)N(C)Cc2ccccc2)C[C@@H]1N | 68.1%
CC(C)NC(=O)c1sc2ccccc2c1C1CCC(CN)CC1 (stereo unspecified) | 0.324%
COCCOCC1(CNCc2ccc(F)cc2)C[C@@H](O)[C@@H](O)C1 (stereo partly specified) | 63.6%
COc1ccc(C[C@H]2CN(C3CCOCC3)CC[C@H]2OCC2CC2)cc1 | 68.4%
CC(C)(C(=O)NCC(N)=O)c1ccccc1F | -60.2%
Cc1cnn(C2CCCN(C(=O)c3ccccc3-n3cnnn3)C2)c1 (stereo unspecified) | -52.2%
COCCN(C)C[C@@H]1CN(C(=O)c2ccc(=O)n(C)c2)C[C@@H]1CO | -237%

SMILES | INHIBITION
CN(C)C(=O)CN1C[C@H]2CC[C@@H](C1)N(C/C=C/c1ccc(F)cc1)C2 | 43.5%
Cc1ccccc1CN1CCC2(COCc3cnc(N(C)C)nc32)C1 (stereo unspecified) | 54%
CC(C(=O)Nc1ccc(N2CCOCC2)nc1)n1cncn1 (stereo unspecified) | -27%
CCC1CN(C)c2ccccc2CN1C(=O)Nc1cccc(F)c1 (stereo unspecified) | -107%
c1ncc2c(n1)CN(Cc1nc(-c3ccc4c(c3)OCO4)no1)CC2 | 21%
COc1cc(N2CCCC(CO)(Cc3ccccc3F)C2)ncn1 (stereo unspecified) | -43.6%
CCCNC(=O)c1sccc1N(C)S(=O)(=O)c1ccc(Cl)cc1 | -84%
Cc1oc(-c2cc(F)cc(F)c2)nc1CN1C[C@@H](C)NC[C@@H]1C | 60.1%
CCC(=O)Nc1ccc2c(c1)C1(CCOCC1)CN2CCOC | -59.9%
CN1CCC(Oc2ccc(-n3ccnc3-c3nccn3C)cc2)CC1 | -33.1%
CN(Cc1ccccc1CNC(=O)C1CNC(=O)N1)C1CCCCC1 (stereo unspecified) | -35%
CC(C)Oc1ccccc1-c1cc(CN)ccc1F | 60.3%
Cc1cc(=O)n2nc(Oc3cccc(C(N)=O)c3)sc2n1 | -166%
Cc1cccc(-c2nccnc2C2CCCN(C)C2)c1C (stereo unspecified) | 2.65%
CNc1nc(N2CCN(C3CCCCC3)C(CCO)C2)nc2c1CCC2 (stereo unspecified) | -32.3%
c1cnc(N2CCC3(CC2)CC(NCC2CC2)c2ccccc23)nc1 (stereo unspecified) | 54.2%
CCC(CC)C(=O)NCC1(NC(C)c2ccccc2)CCOCC1 (stereo unspecified) | -6.09%
FC(F)(F)CCc1ccnc(NC2CCC(n3cnnc3)CC2)n1 (stereo unspecified) | -54.2%
CC1CCCN(CCCNC(=O)c2ccc(N(C)S(C)(=O)=O)cc2Cl)C1 (stereo unspecified) | -129%
c1cncc(-c2noc(CNc3ncnc4c3CCNCC4)n2)c1 | -88.2%
COCCN1C(=O)CO[C@H]2CN(Cc3ccccc3Cl)C[C@@H]21 | -123%
Cc1cccc(CN2CCCCC2c2n[nH]cc2-c2cc(C)no2)c1 (stereo unspecified) | 52%
Cc1cc(C)c(CNC(=O)CCC2CCCO2)c(=O)[nH]1 (stereo unspecified) | 53.2%

SMILES | INHIBITION
CC(C)(C)c1cc(CN2C[C@@H]3CC[C@H]2CN(Cc2cscn2)C3)n[nH]1 | 20.1%
CN(Cc1ccccc1)S(=O)(=O)N1C[C@@H](C(=O)O)[C@H](C2CC2)C1 | -76.5%
CC(C)NCC1OCCc2cn(C)nc21 (stereo unspecified) | -22.9%
COc1ccc(C(C)NC(=O)C2CCN(S(C)(=O)=O)CC2)cc1C (stereo unspecified) | -118%
COC(=O)CC1CCCCN1CC(=O)Nc1ccc(F)cc1Cl (stereo unspecified) | -174%
Cc1oc(C)c(C(=O)NCc2ccccn2)c1C | -148%
CN(C)c1ccc(-c2cc(C(=O)O)cc(S(=O)(=O)NC3CC3)c2)cc1 | 57.2%
CCn1cc(S(=O)(=O)N2CCCCCC2c2cc(C)on2)cn1 (stereo unspecified) | 16.1%
Cc1cnn(CCNCc2ccc(OCc3noc(C)n3)cc2)c1 | -14.8%
O=C(CC1COCCN1S(=O)(=O)c1ccccc1)NCc1ccccn1 (stereo unspecified) | -170%
O=C1NCC2CN(Cc3ccccc3OCc3ccccn3)CCN12 (stereo unspecified) | -16.2%
CC(C)Oc1ncnc2c1CCN(Cc1ccoc1)CC2 | 31.6%
NCC1CN(c2nc(-c3cccnc3)nc3c2CCNCC3)CCO1 (stereo unspecified) | -84.9%
Cc1nc(O)cc(C2CCN(Cc3cccc(F)c3F)C2)n1 (stereo unspecified) | -81.4%
O=C(Nc1cccc(C2SCCS2)c1)C1CCCN1c1nccs1 (stereo unspecified) | 36.7%
C=Cn1cc(CN2CCC(c3ncc(Cl)cc3S(C)(=O)=O)CC2)c(C)n1 | 14.8%
CCOCC(=O)NCc1cc(Br)ccc1OC(F)F | -119%
FC(F)c1nnc2ccc(N3CCC4(CCCCC4)C3)nn12 | 61.4%
N#CCCN(C(=O)CN1CCCC1c1ccsc1)c1ccccc1 (stereo unspecified) | 1.81%
CCc1cnc(N2CCC3(CCN(Cc4cccc(C)c4)C3=O)C2)nc1 (stereo unspecified) | 44.1%
CCCc1nccn1-c1cccc(CN2CCCC2)c1 | 53.1%
Cc1cccc(C(=O)N2CCC3(CC2)CC(c2cnn(C)c2)CO3)c1 (stereo unspecified) | -85.1%
CC(C)(C)C1CCC(NCCN2CCOCC2)CC1 (stereo unspecified) | 56.3%

SMILES | INHIBITION
N#Cc1cn(C2CC2)c(=O)n(CC(O)c2ccccc2F)c1=O (stereo unspecified) | -128%
COC(=O)[C@H]1C[C@@H](O)CCN1S(=O)(=O)c1cc(C)c(Cl)cc1C | -190%
COC(=O)N1CCC2(CC1)CC(c1ccccc1)CN(C)C2 (stereo unspecified) | -17.2%
Cc1cnn(CCC(=O)N2CCC3(CCC(=O)N(CC4CC4)C3)CC2)c1 | -49%
c1ccc(-c2nc3c(c(NCCn4cccc4)n2)CCNCC3)nc1 | -0.552%
Nc1nc2c(c(NC(Cn3cccn3)c3ccccc3)n1)CCNCC2 (stereo unspecified) | -40.8%
COc1ccc(CN(C)C(=O)Cc2c(C)nn(C)c2C)cc1F | -154%
NCc1ccc(OC(F)F)cc1OC(F)F | -38.5%
CN1CCCN(c2ccc(F)cc2CNC(=O)c2ccsc2)CC1 | 59.9%
CCOc1ccc(CNCCCn2ccnc2)cc1OC | -13.1%
CN(C)C(CNCc1nc(-c2ccsc2)no1)c1cccc(F)c1 (stereo unspecified) | -31.3%
CCc1nc2c(c(NC3CCC3)n1)CCN(C(=O)CO)CC2 | -35.7%
COc1ccc(-n2cccn2)c(CN2CCC3(CCCNC3)C2)c1 (stereo unspecified) | 68.3%
CC(C)n1ncc2c1NC(=O)CC21C(=O)Nc2c(Br)cc(Cl)cc21 (stereo unspecified) | -72.6%
Cc1ocnc1C(=O)N1CCCC1c1ccc(C(=O)N2CCSCC2)s1 (stereo unspecified) | -154%
CN(C)c1ncc(CNC(=O)Nc2ccccc2C(F)(F)F)n1C | -113%
O=C1CO[C@@H]2CN(S(=O)(=O)c3ccc(F)cc3)C[C@H]2N1 | -28.2%
OC1(CN2CCC(Oc3cccnc3)CC2)CNCCOC1 (stereo unspecified) | -73.6%
Cc1ccc(N(CCC#N)C(=O)CN2CCCC2c2ccsc2)cc1 (stereo unspecified) | 46.2%
O=C(NC1CC1)[C@@H]1CCO[C@@H]2CCN(CC3CCC3)C[C@@H]21 | -89.4%
Cc1nc(C)n(CC2CCCN2Cc2cc(-c3cccs3)on2)n1 (stereo unspecified) | 65.2%
CO[C@@H]1CCN(Cc2ccoc2)[C@H]1Cc1ccccc1 | 61.4%
CC(NC(=O)NCCCN(C)S(C)(=O)=O)c1ccc(Cl)cc1 (stereo unspecified) | -42.6%

SMILES | INHIBITION
N[C@@H]1c2ccccc2C2(CCN(c3ccc(C(F)(F)F)cn3)CC2)[C@H]1O | -38.4%
Cc1cccc(C(=O)N2CC[C@@H]3[C@H]2CCC(=O)N3c2ccccc2)n1 | -87%
Cc1csc2c(N3CCC(NCCCC4CCOC4)CC3)ncnc12 (stereo unspecified) | -85.3%
O=C(NCCn1ccnc1)N1CCCC1c1ccc2c(c1)OCCO2 (stereo unspecified) | 51.2%
CC(NC(=O)N1CCCN(Cc2cccs2)CC1)c1cccnc1 (stereo unspecified) | -63.5%
CC(Cn1cncc1-c1cnn(Cc2ccccc2)c1)N1CCCCC1 (stereo unspecified) | 65.7%
CS(=O)(=O)NCC1CCCCN1Cc1cccc(C#N)c1 (stereo unspecified) | -92.3%
CN(Cc1ccco1)C[C@H]1OC[C@@H]2CCN(Cc3ccncc3)C[C@@H]21 | 2.4%
O=C([C@@H]1Cc2[nH]cnc2CN1C(=O)NC1CCCCC1)N1CCCC1 | -56.1%
CC1CCN(S(=O)(=O)c2cccn(CC(=O)NC(C)(C)C)c2=O)CC1 | -129%
O=C(c1cnco1)N1CCC(Cc2cccc3ncccc23)CC1 | -2.05%
COCCN1CCN(Cc2cccc(C(=O)N(C)C)c2)CC1 | 7.48%
CC(C)Nc1nc(N2CCCC2)nc2c1CN(C)CC2 | 48.5%
NC(=O)Cn1cc(NC(=O)N2CCN(c3ccc(F)cc3)CC2)cn1 | -40.9%
CCc1nccn1-c1nccnc1C1CCN(C(=O)COC)CC1 | -25.8%
COc1ccc(CNCCc2cc(F)cc3c2OCOC3)cc1O | 37%
CNS(=O)(=O)c1cccc(C(C)NCc2ccsc2)c1 (stereo unspecified) | 67.2%
Cc1n[nH]cc1CNCC1(c2cccc(F)c2)CCOCC1 | 26.9%
CC(C)NC(=O)[C@H]1C[C@H]2OCC[C@H]2N(Cc2ccc3ccccc3n2)C1 | 3.39%
